Each sequence was assayed against PELI3 (assay: pooled miR-30 sensor sort-seq; sequence = guide strand). Conditions: shRNA.
Note: reference of the scale not given here.

Sequence | sensor-assay potency score (higher = more potent)
TGTCTGTGTCGCTATCATGTGT | -0.284
TGTATACTCCACTATGACCGAG | -0.429
TATCATGTGTATACTCCACTAT | -0.135
TTGCTAGAGGCATCGAAGCCAG | -0.912
TACACATTCCCACAGACCGAGA | -1.66
AAGTCAATCATGTTCTCTGTGG | -0.484
ATCATGTGTATACTCCACTATG | -1.35
TCAATCATGTTCTCTGTGGAGC | -0.446
ATCATGTTCTCTGTGGAGCGGC | -0.826
TCTGTGTCGCTATCATGTGTAT | -0.903
TGGAACATGTCTGTGTCGCTAT | 0.131
ATTGGTGGTCAGTCCATCCATC | -0.798

The sequences below were run against PEX11G in the same assay as above. Conditions: shRNA.

Sequence | sensor-assay potency score (higher = more potent)
TTCAGCAGCATCCACAGGGACC | -1.68
AACCAGAACTCCACCAACCAGC | -1.17
AAGAGTCGCAAGATGGTCCTGC | 0.55
TTTCAGCAGCATCCACAGGGAC | -0.746
TTGCTTAGTGTAGACAAACATG | -1.38
TTAGTGTAGACAAACATGGCCA | -0.26
TAGACAAACATGGCCAGGTCAT | -0.9
TTGGGTGGACACCACCAACAGA | -1.13

From the OligoGym collection
